Substitutions are numbered along the chain they refer to. Whole data set: some 24,000 sequences, median “enrichment r” near 0.99, cut for the highest 2% near 3.7. The sample holds the highest values, similar sequences and a random draw of the others, so the mix is not that of the screen.
T1: UNK ZnF1-3 (human, UniProt Q9C0B0 31-174)
T1 sequence: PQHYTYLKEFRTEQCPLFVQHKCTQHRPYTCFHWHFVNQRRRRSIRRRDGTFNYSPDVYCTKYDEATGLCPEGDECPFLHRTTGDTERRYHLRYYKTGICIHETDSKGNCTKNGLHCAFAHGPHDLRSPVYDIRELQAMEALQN

B1: 107145582_107145702_897_CDS_ENSG00000125266_ENST00000245323|human|control|control (ssRNA)
RNA: GGGAGUUCUACAGUCCGACGAUCGAGCGACAGCGUGGUCGUGUGCUGCGGCGAGUGCUUCCUGUGUCUCCUCCGGUACUUCAGCAAGAGGACCACCAGCGUGAUGAUGAUGACGAUGAAGAUGAUGCAUCCUGAAGCAAUCCCCAACAGAGGAUUGAGCAUCA
B2: chr9:115598534:115598535:+_ENSG00000148158_ENST00000374232|hu_mus|FALSE|FALSE (ssRNA)
RNA: GGGAGUUCUACAGUCCGACGAUCCAGCUUAUAGCCUCCGGUGACGUGCUUGACUGACUCACCCACUCUGCUCAGCAAUGCUAUCCCUUGCUUCUUGUAGGCAUUCAGGUCCUUAGCAGUGAGGAACACAUUGAAGUGUUCAUUCAACAGAGGAUUGAGCAUCA
B3: chrX:165757501:165757502:-_ENSMUSG00000031352_ENSMUST00000112115|mus_hu|FALSE|FALSE (ssRNA)
RNA: GGGAGUUCUACAGUCCGACGAUCGCAGGAGCAGAUGGAGACAAACCCAUGGCUGGAAACAGUGUUGACUGUAAACAAUUUUAAAUUUCCACCUGCUCCAGCCCGUGGUCCCCAGACCAAACCGGCCGCGGCCAGCCUGCCCUUCAACAGAGGAUUGAGCAUCA
B4: chr10:33190432:33190433:-_ENSG00000150093_ENST00000302278|hu_mus|hu_hu_hu_mus_True|58_98 (ssRNA)
RNA: GGGAGUUCUACAGUCCGACGAUCUACAUUUUCCAAACCUGCACAUGAAUAAAACCCUGGCCACAGAGCCCCAAAACUACCUAACUGUGACUAAGAUGCUGCUGCUGUGAGCUUGGUGUUGCAAAAUCCGCCUGAGUAGGAUUCCAACAGAGGAUUGAGCAUCA
B5: 10529348_10532452_191_CDS_ENSG00000160049_ENST00000377038|human|control|control (ssRNA)
RNA: GGGAGUUCUACAGUCCGACGAUCCAGGGUGACUGGUGUCAGGGACUUAUCAAUGGCCAGAAUGUCACAGGCCUUGCUCCUCAGGUCUUCGAGGCAGGAGGCGGCCACGCCGUGCUGUUCGCGGCUGUAGUUGCGGCGCAGCAGCAACAGAGGAUUGAGCAUCA
B6: chr4:125586161:125586162:-_ENSG00000151458_ENST00000504087|hu_hu|motif|central (ssRNA)
RNA: GGGAGUUCUACAGUCCGACGAUCUUGUGUAGUGGCAACAGCUGAUUUAUAAAAUUUAAAGAUUUUAAUUUCAAAAAUAUCGGUUAAGGAGUUUUAUAUUUGGAGGACAAUUUUUACUUUUUAAUGGAGCAGAAGCCAUUUUCACAACAGAGGAUUGAGCAUCA
B7: 105048333_105048453_1516_3pUTR_ENSG00000148798_ENST00000369849|human|control|control (ssRNA)
RNA: GGGAGUUCUACAGUCCGACGAUCAGCAUUAACUUUUUCAAAGCAAUGGAAUUAUAUUUUUUGGCUUGAAAUGGUGGUUUCUUCUAUAUUUGAUUUCUCGGUUUUCUUAGUAGAUAUUACUGUCUCCUCUAAUAUUUCUUCAAACAACAGAGGAUUGAGCAUCA
B8: chr4:125586161:125586162:-_ENSG00000151458_ENST00000504087|hu_hu|FALSE|FALSE (ssRNA)
RNA: B6 RNA with G81U, G82A
B9: chr12:86641468:86641469:-_ENSMUSG00000034290_ENSMUST00000040992|mus_mus|FALSE|FALSE (ssRNA)
RNA: GGGAGUUCUACAGUCCGACGAUCGCAAUAUUAAGAGAGAUAGCCAACCUUUUUUUUGGGGGGGGGGUUUGGUUAAAUGAAACAAUAUUAAUUUAGCUGUGUGUAGUACAGAGGAUAUGGUACUUAUCAAAGGAGCUGCUGUGGCAACAGAGGAUUGAGCAUCA
B10: chr8:13147844:13147845:+_ENSMUSG00000031446_ENSMUST00000016680|mus_hu|FALSE|FALSE (ssRNA)
RNA: GGGAGUUCUACAGUCCGACGAUCUACAAUAUUAACAAUCUCUAGACACAACGAACUUAUAAGAAAAAAAAAAUAGAAAUCUGUUUGGUCUUUCUUAGACCACAUAUCAUGGAACUCAUAAAUGAAAAUUUUCAAAGAUAGAAACAACAGAGGAUUGAGCAUCA
B11: chr1:60041781:60041782:+_ENSMUSG00000041040_ENSMUST00000036540|mus_hu|mus_mus_mus_hu_False|1_38 (ssRNA)
RNA: GGGAGUUCUACAGUCCGACGAUCAAGUUUACAAUAGUAAAGUAAAUGCAGUAGUGGCAAAUUUUCUUUUAUUUUCCUUCACAAAAGAAAAUCUUUAGAUCUCAGUUCUAGUCUUGGACAUAGUGAAAGCUAUAAAUGCCACUGCAACAGAGGAUUGAGCAUCA
B12: 24223610_24223730_1957_3pUTR_ENSG00000173960_ENST00000309033|human|control|control (ssRNA)
RNA: GGGAGUUCUACAGUCCGACGAUCUUUUGAAAGAAAAUAAAAUGGAAAGGGAAUAGGCUUUUUAGAAAGAUAAUUUUCUUUUAUUACAUUUUUAUAAAGUGUAGAAAUGUGAGUAGGCAGAUUAAUCUUGAUACUAUACUGAGCCAACAGAGGAUUGAGCAUCA
B13: chrX:147030410:147030411:+_ENSG00000102081_ENST00000218200|hu_mus|FALSE|FALSE (ssRNA)
RNA: GGGAGUUCUACAGUCCGACGAUCACUUCAUGCCCUGUGCCAUCUUGCCUACUAUUUGUCUUUGGCCUAACAAAGUUUUCUAAAAUGGAGUAAGAAUUACGGAAAUGGUAGAGGAAAUAUAACUUCGGAAUUAUGUAGCUUAUUCAACAGAGGAUUGAGCAUCA
B14: chr4:17841332:17841333:+_ENSG00000109805_ENST00000514176|hu_hu|FALSE|FALSE (ssRNA)
RNA: GGGAGUUCUACAGUCCGACGAUCCUUUUGUAUAGACUCGAAUUUCUGGCGAGCACGGACUUGUUAAGAUCUCAUUGCAAAUUUUCAUAGCCAAAUUGUCAUGUACUGUUAAGGCCUGAUAAUCUUGGGAAGUCUUGGCCUGAGCAACAGAGGAUUGAGCAUCA
B15: chr17:56552419:56552420:-_ENSMUSG00000013236_ENSMUST00000086828|mus_mus|mus_mus_mus_hu_False|28_58 (ssRNA)
RNA: GGGAGUUCUACAGUCCGACGAUCAAAAAAUACACUAUUUAAAAAAAAUGAAAUGUCACGGGAUACAGUUACACUGACACUAUUAAAAGAAAGCUGGAUUCUGGUCCUUGCCAAAAGUCCCCAGGCUGCAGAGCGGGGAGGAGCCAACAGAGGAUUGAGCAUCA
B16: chr17:56552419:56552420:-_ENSMUSG00000013236_ENSMUST00000086828|mus_mus|mus_mus_mus_hu_False|28_48 (ssRNA)
RNA: B15 RNA with C77G, C79G, A81U, G88A, G92A, C93U, U94A, G95A
B17: chr17:56552419:56552420:-_ENSMUSG00000013236_ENSMUST00000086828|mus_mus|mus_mus_mus_hu_False|28_78 (ssRNA)
RNA: B15 RNA with C58G, G59A, G60A, G61A, U63A, A64G, C65A, C77G, C79G, A81U
B18: chr17:56552419:56552420:-_ENSMUSG00000013236_ENSMUST00000086828|mus_mus|mus_mus_mus_hu_False|28_98 (ssRNA)
RNA: B15 RNA with U38A, U39A, C77G, C79G, A81U
B19: chr7:149068622:149068623:-_ENSMUSG00000025139_ENSMUST00000001950|mus_hu|mus_mus_mus_hu_False|78_88 (ssRNA)
RNA: GGGAGUUCUACAGUCCGACGAUCGUGAGGCCUCUGAGUGUGGCUUGUGCUCUGCAGUGUCUGCAGUUUGUUAAUAUCACGGAACAUACCAUCUAGAACGUUCCAGUCCCGCCUGACACCUUCAUUCCCAAUGGAGAAGAAAUCCAACAGAGGAUUGAGCAUCA
B20: chr5:135101456:135101457:-_ENSMUSG00000040731_ENSMUST00000036125|mus_mus|motif|central (ssRNA)
RNA: GGGAGUUCUACAGUCCGACGAUCACCCAAGAGUGCACCGUCAUAAGUCAGAGCCUCCUUCAGGGAAUCCACCUCAUCAAAUUCGGCAUAGCAGAACCCUUUAAAUUUGUCUGUGUCUUUGUCUCUGACUAGCCGCACACUCCGCAACAGAGGAUUGAGCAUCA
B21: chrX:130830059:130830060:+_ENSMUSG00000033578_ENSMUST00000037687|mus_mus|FALSE|FALSE (ssRNA)
RNA: GGGAGUUCUACAGUCCGACGAUCGGGCCAUGAUAGUUAUGGUUCGUGGGGAUGCCAUGGGGUCACCAAGGCAGGUCCCAACUAAUCCCUCUGCUUUGCGCAGCCCGGCUGUCAAGGCGCAGGCAGUUAGCACAGGGAGAGCUACAACAGAGGAUUGAGCAUCA
B22: chr1:163117127:163117128:-_ENSG00000143248_ENST00000313961|hu_mus|FALSE|FALSE (ssRNA)
RNA: GGGAGUUCUACAGUCCGACGAUCUGCUACAAAGGAUGUAACUCAACUCACAGGGCAACUUUUGGAAGCCUGACCAGAUGACUACUUGAUUAGCUCCUUAUAAAAUUCAGAGCGCACAAAGCGGGGCAGAGAAUCCUUCUCCAUCAACAGAGGAUUGAGCAUCA

molecular target: T1, UNK ZnF1-3; assay: nsRBNS (natural sequence RNA bind-n-seq); RBNS binding buffer (assumed for nsRBNS): 25 mM Tris pH 7.5, 150 mM KCl, 3 mM MgCl2, 0.01% Triton X-100, 500 ug/ml BSA, 20 U/ml SUPERase-In, 4 C; UNK is unkempt and MSI1 is Musashi-1; names of the RNAs are library labels; protein concentration not given here; high values mean tight binding

| Binder | binding signal |
| --- | --- |
| B1 | 1.32 enrichment R |
| B2 | 0.557 enrichment R |
| B3 | 0.781 enrichment R |
| B4 | 1.55 enrichment R |
| B5 | 0.999 enrichment R |
| B6 | 4.45 enrichment R |
| B7 | 4.33 enrichment R |
| B8 | 4.35 enrichment R |
| B9 | 3.28 enrichment R |
| B10 | 3.59 enrichment R |
| B11 | 0.52 enrichment R |
| B12 | 3.4 enrichment R |
| B13 | 1.78 enrichment R |
| B14 | 0.957 enrichment R |
| B15 | 4.14 enrichment R |
| B16 | 6.32 enrichment R |
| B17 | 3.64 enrichment R |
| B18 | 6.54 enrichment R |
| B19 | 0.733 enrichment R |
| B20 | 0.437 enrichment R |
| B21 | 0.967 enrichment R |
| B22 | 1.14 enrichment R |
